Drawing on PubChem BioAssay (NCI), this text covers growth for 25 compounds.

What all share (test): NCI-60 one-dose screen, 48 h (100 = growth as untreated, 0 = no growth, -100 = all killed)
Holding throughout (details): 10 µM unless noted

Assay [1] relates to HCT-15 colon.
In assay [2] the test system is HT29 colon.
The subject of assay [3] is SNB-75 CNS.
The test system of assay [4] is SNB-19 CNS.
Assay [5] relates to U251 CNS.
For assay [6], the system named is PC-3 prostate.
Assay [7] deals with SK-MEL-5 melanoma.
Assay [8] concerns UACC-62 melanoma.
In assay [9] the test system is LOX IMVI melanoma.
Assay [10] deals with SK-MEL-28 melanoma.

Compounds without any hit were thinned out: in the full panel of roughly 83,000, 20% have a hit.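 Compound tested at a single concentration for 48 hours in 96-well plates; a percent growth value below 10 was scored as active.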 Values without a mark were called inactive. Active and inactive are the calls of the source.

With `O=C1c2cccnc2C(=O)c2c1c(C(=O)OCCCN1CCCCC1)c1ccccn21`, the growth in [1] was -55.5% (active); in assay [2], -24.2% (active); in [3] it was -88.7% (active); in assay [4] it was -38.2% (active); in assay [5], -31% (active); in [6], -18.2% (active). The growth in assay [7] is -96.2% (active); in assay [8], -51.2% (active); in assay [9] it was -67.2% (active); in [10], -20.3% (active).
With `CC[C@]12C=CCN3CC[C@@]4(c5ccc(OC)cc5N(C)[C@H]4[C@@](O)(C(=O)OC)[C@@H]1OC(=O)CCCN1CCOCC1)[C@@H]32`, the growth in assay [1] is 110%; in assay [2], 110%; in assay [3] it was 91.5%; in [4] it was 101%; in [5], 101%; in assay [6], 105%. Further, the growth in [7] is 103%; in [8], 97.6%; in assay [9], 110%; in assay [10], 109%.
Turning to `C=C1C(=O)O[C@H]2[C@H]1CC/C(COC(=O)NCCCCCCCCNC(=O)OC/C1=C/CC[C@@]3(C)O[C@H]3[C@H]3OC(=O)C(=C)[C@@H]3CC1)=C\CC[C@@]1(C)O[C@@H]21`, the growth in assay [1] was -83.9% (active); in assay [2], -67.1% (active); in [3], -19.8% (active); in [4], 6.51% (active); in assay [5], -48.2% (active); in [6], -64.3% (active). Besides, the growth in assay [7] was -85.3% (active); in assay [8], -70.8% (active); in assay [9], -78.2% (active); in [10] it was -75.3% (active).
Consider `CO[C@H](C(=O)[C@@H](O)[C@@H](C)O)[C@@H]1Cc2cc3cc(O[C@H]4C[C@@H](O[C@H]5C[C@@H](O)[C@H](O)C(C)O5)[C@H](O)C(C)O4)c(C)c(O)c3c(O)c2C(=O)[C@H]1O[C@H]1C[C@@H](O[C@H]2C[C@@H](O[C@H]3C[C@@H](OC)[C@H](O)C(C)O3)[C@@H](O)C(C)O2)C(O)(O)C(C)O1` (stereo not given in full), for which the growth in [1] is 34.2%; in [2], -0.578% (active); in assay [3], -41.6% (active); in [4] it was 11.8%; in assay [5], 9.8% (active); in assay [6], 19.4%. Further, the growth in assay [7] was -51.5% (active); in assay [8], -43.5% (active); in assay [9] it was 3.54% (active); in [10] it was -15.5% (active).
Consider `CC(=O)N/C(=C1/OC(C(O)C(O)C(O)CO)CN1C)[P+](c1ccccc1)(c1ccccc1)c1ccccc1` (stereo not given), for which the growth in assay [1] is 98.5%; in assay [2], 115%; in assay [3], 75.3%; in [4], 91.2%; in assay [5] it was 98%; in [6] it was 98.2%. Further, the growth in assay [7] was 95.5%; in [8] it was 98.6%; in assay [9], 98.2%; in assay [10], 106%.
On to `CC1(C)CC2=C3C=C[C@@H]4[C@@]5(C)CC[C@H](O)C(C)(C)[C@@H]5CC[C@@]4(C)[C@]3(C)CC[C@@]2(C(=O)O)CC1=O`, for which the growth in [1] was 28%; in assay [2] it was 35.7%; in assay [3] it was 16.8%; in [4] it was 68.9%; in [5], 32.3%; in assay [6], 45%. Also, the growth was 25.3% in assay [7], 53.6% in [8], 46.9% in [9] and 30.9% in assay [10].
On to `COc1ccc(C2=NN(C(C)=O)C(c3ccc(Oc4ccnc5cc(Cl)ccc45)c(OC)c3)C2)cc1` (stereo not given), for which the growth was 90.6% in assay [1]; 15.1% in assay [2]; 16.1% in assay [3]; 73.1% in assay [4]; 45.7% in assay [5]; 56% in assay [6]. Further, the growth in [7] is 65.8%; in assay [8], 54.7%; in assay [9] it was 53.2%; in assay [10], 35.8%.
As for `Nc1c(C(=O)Nc2ccccn2)sc2nc3c(cc12)C(O)CCC3` (stereo not given), the growth is 23.1% in [1]; 11.8% in assay [2]; 12.7% in assay [3]; 20.9% in assay [4]; 19% in assay [5]; 16.3% in assay [6]. The growth in assay [7] was 20.3%; in assay [8] it was 18.7%; in assay [9], 36.6%; in assay [10] it was 46.6%.
On to `CN1CCN(CCCOc2ccc3ncnc(Nc4ccc(Oc5cccc(F)c5)c(Cl)c4)c3c2)CC1`, for which the growth in assay [1] was -3.99% (active); in [2], -25.1% (active); in assay [3] it was 52.1%; in assay [4], 34.8%; in assay [5] it was 8.27% (active); in [6] it was 8.64% (active). The growth is -96.3% (active) in [7], -31.8% (active) in [8], -91.6% (active) in assay [9] and -85.9% (active) in assay [10].
`N#C/C(=C\c1ccc(Br)cc1)c1cc2ccccc2[nH]1`: the growth in assay [1] was 94%; in [2], 109%; in [3] it was 104%; in assay [4] it was 94.5%; in assay [5] it was 95.1%; in [6], 84.7%. Further, the growth in [7] was 97.4%; in assay [8] it was 87.8%; in [9], 95.3%; in assay [10], 103%.
Regarding `Cc1nn(-c2ccccc2)c(N2CCCCC2)c1/C=N/NC(=O)Cn1c(=O)sc2ccccc21`, the growth in [1] is 61.3%; in assay [2] it was 57.3%; in [3], 75%; in assay [4] it was 70.9%; in assay [5], 73.4%; in assay [6], 61.7%. The growth in [7] was 73.7%; in assay [8], 64.3%; in [9], 60.3%; in assay [10], 114%.
On to `CC1(C)CCC(S(=O)(=O)c2ccc3c(c2)/C(=N\O)c2cc(S(=O)(=O)N4CCN(c5ccc(F)cc5O)CC4)ccc2-3)CC1`, for which the growth in [1] is -75.1% (active); in [2] it was -88.7% (active); in assay [3] it was -97.6% (active); in assay [4], -72.7% (active); in assay [5], -97.7% (active); in assay [6], -64.2% (active). Moreover, the growth in [7] was -93.6% (active); in assay [8], -69.7% (active); in [9], -82.6% (active); in [10], -72.2% (active).
As for `CCOC(=O)c1c(-c2ccccc2)n2c(=O)cc(C)c3c(O)c(O)cc1c32`, the growth is 28.8% in [1]; 70.9% in assay [2]; 63.6% in [3]; 65.6% in assay [4]; 48.8% in assay [5]; 41.7% in [6]. Besides, the growth in assay [7] was 41.9%; in assay [8], 69.4%; in [9], 43%; in assay [10], 76%.
Consider `COc1ccc(-c2cc(-c3ccc(OC)cc3)nc(NCCCNc3ccnc4cc(Cl)ccc34)n2)cc1`, for which the growth in assay [1] is -77% (active); in [2] it was -59.6% (active); in [3], 112%; in assay [4] it was 93.3%; in assay [5], 70.7%; in assay [6], 61.5%. In addition, the growth in [7] was 22.7%; in assay [8] it was 91.8%; in [9], -95% (active); in [10], 37.5%.
In the case of `CCCCn1sc(=O)n(Cc2ccc(CNC(=O)OCc3ccc4c(Cl)cc(Cl)c(O)c4n3)cc2)c1=O`, the growth in assay [1] was 19%; in [2], 101%; in assay [3] it was 81.1%; in [4], 52.5%; in assay [5] it was 41.1%; in [6] it was 58.5%. In addition, the growth was 59.5% in [7], 47.9% in assay [8], 46% in assay [9] and 69.2% in [10].
Take `COc1ccc2c(c1)c(-c1cc(-c3cn(C)c4ccc(OC)cc34)on1)cn2C`: the growth in assay [1] was 98.6%; in assay [2] it was 97.3%; in assay [3], 97.8%; in assay [4], 94.5%; in [5], 93.7%; in [6] it was 87.9%. For the same compound, the growth was 81.2% in assay [7], 90.7% in assay [8], 81.8% in assay [9] and 94.5% in assay [10].
For the compound `CCN(CC)CCOc1ccc(Nc2ncc3cc(-c4ccc(O)cc4)c(=O)n(C)c3n2)cc1`, the growth in [1] was 19.7%; in assay [2], 14.8%; in assay [3] it was 27.7%; in assay [4] it was 62.4%; in [5] it was 53.9%; in [6], -49.3% (active). The growth in assay [7] is 92.9%; in assay [8], 93.3%; in assay [9], -11.7% (active); in assay [10] it was 55.7%.
For `COC(=O)c1c2c(n3ccc(C)cc13)C(=O)c1ccccc1C2=O`, the growth in assay [1] is 53.6%; in assay [2] it was 61.5%; in assay [3] it was 109%; in assay [4], 78.3%; in assay [5], 77.3%; in assay [6], 48.9%. The growth was 28.5% in assay [7], 78.3% in assay [8], 58.3% in assay [9] and 99.4% in assay [10].
Regarding `Cc1[nH]c(/C=C/C(=O)c2ccc(C(F)(F)F)c(F)c2)c(C)c1C(=O)NCC(C)C`, the growth is 93.8% in assay [1]; 102% in assay [2]; 89.4% in [3]; 92.2% in assay [4]; 100% in [5]; 103% in assay [6]. The growth in assay [7] was 99.8%; in assay [8], 96.6%; in [9] it was 90.5%; in assay [10], 106%.
In the case of `Cn1cc(-c2nonc2-c2c[nH]c3ccccc23)c2ccccc21`, the growth in assay [1] was 16.6%; in assay [2] it was 5.85% (active); in [3], -18.2% (active); in [4] it was 12.8%; in [5], 12.4%; in assay [6] it was 20.7%. Besides, the growth in [7] was 21.2%; in assay [8], 8.21% (active); in [9], 23.5%; in assay [10] it was 41.6%.
For the compound `Cc1ccc(N=Nc2c(N)nn(-c3ccccc3)c2N)cc1`, the growth was 21% in [1]; 11.7% in assay [2]; 32.6% in [3]; 46.7% in assay [4]; 28.2% in [5]; 56.7% in assay [6]. Further, the growth is -18.6% (active) in [7], 31.5% in [8], 47.1% in [9] and 56.8% in assay [10].
Turning to `COc1ccc(C(C)=O)cc1S(N)(=O)=O`, the growth in assay [1] is 107%; in assay [2], 86%; in assay [3], 101%; in assay [4] it was 99.7%; in assay [5], 98.6%; in assay [6], 85.7%. Further, the growth in assay [7] is 104%; in assay [8], 94.7%; in [9], 106%; in assay [10], 106%.
Take `O=C1/C(=C/c2ccccc2)CN(C(=O)c2cccnc2)C/C1=C\c1ccccc1`: the growth in assay [1] is -5.39% (active); in [2], -34% (active); in assay [3] it was 81.6%; in assay [4] it was 6.39% (active); in assay [5] it was -23.8% (active); in [6], -17.6% (active). The growth is -39.1% (active) in assay [7], -46.2% (active) in assay [8], -84% (active) in assay [9] and -9.39% (active) in assay [10].
On to `CC(C)c1ccc(NC(=O)Nc2ccc(NC(=O)c3ccccc3N)cc2)cc1`, for which the growth is 50.7% in assay [1]; 26.5% in assay [2]; 26.3% in [3]; 55.5% in assay [4]; 35.6% in [5]; 47.6% in [6]. Moreover, the growth in assay [7] is 24.3%; in [8], 3% (active); in [9], 20.9%; in [10], 39.9%.
For the compound `COc1ccc(NC(=O)c2ccc(C(=O)Nc3ccc(OC)cc3OC)cc2)c(OC)c1`, the growth was 81.4% in assay [1]; 90% in assay [2]; -39.3% (active) in assay [3]; 50.9% in assay [4]; 46.3% in assay [5]; 75.9% in [6]. Also, the growth was 96.7% in assay [7], 73.8% in assay [8], 71.8% in assay [9] and 101% in [10].
